The source of these data is PubChem BioAssay (NCI).

The structures appear in SMILES notation. About 83,000 compounds went through this panel and 20% of them were active in at least one assay; those are over-represented in the sample as a whole.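 48-hour exposure, single concentration, 96-well plates; percent growth endpoint where 0 means no net growth. Active: below 10.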 The source made the active and inactive calls.

The subject of this assay is SK-MEL-28 melanoma. Put plainly: NCI-60 one-dose screen, 48 h (100 = growth as untreated, 0 = no growth, -100 = all killed). The settings on record: 10 µM.
As to `COc1ccc(/C=C2\CCCC3=C2NC(N)=NC3c2ccc(OC)cc2)cc1` (stereo not given), the growth was 98.5% (inactive).

`CN(C)CCCOc1cccc(NC2=C(Cl)C(=O)C(Nc3cccc(OCCCN(C)C)c3)=C(Cl)C2=O)c1`: the growth was -72.7% (active).

As to `N#CC1=C(N)Oc2cc(N)ccc2C1c1cccnc1` (stereo not given), the growth is 102% (inactive).

Consider `COc1cc(/C=C/c2cc(/C=C/c3ccc(O)c(OC)c3)n(C(=O)Nc3ccc(C)cc3)n2)ccc1O`, for which the growth was 13.2% (inactive).

In the case of `Cc1ccc(-n2nnnc2N)c(C)c1`, the growth was 112% (inactive).

With `CCCCN(CCCC)C(=O)[C@H](CC)[C@@H]1CC[C@@H](C)[C@@H]([C@H](C)[C@@H](O)[C@@H](C)C(=O)[C@H](CC)C2O[C@]3(C=C[C@@H](O)[C@]4(CC[C@@](C)([C@H]5CC[C@](O)(CC)[C@H](C)O5)O4)O3)[C@H](C)C[C@@H]2C)O1` (stereo not given in full), the growth is 39.8% (inactive).

For the compound `COc1ccc2c(c1)C(=O)/C(=C/c1ccc([N+](=O)[O-])o1)O2`, the growth was -71.1% (active).

With `Cc1ccc(S(=O)(=O)N(C)CCCCCC(=O)O)cc1`, the growth was 105% (inactive).

In the case of `NC1=NC(c2ccc(Cl)cc2)C2=C(N1)/C(=C/c1ccc(Cl)cc1)CCC2` (stereo not given), the growth was 99.2% (inactive).

As for `S=C(NCc1ccccc1)NCc1ccccc1`, the growth is 107% (inactive).

As to `COc1cc2cc(Oc3ccc(NC(=O)c4ccccc4)cc3)c(C)nc2cc1OC`, the growth was 92.9% (inactive).

On to `Cc1c(Cl)cccc1NC(=O)CN1CCOCC1`, for which the growth was 109% (inactive).

`C=CCN(CC=C)C(=O)[C@H](CC)[C@@H]1CC[C@@H](C)[C@@H]([C@H](C)[C@@H](O)[C@@H](C)C(=O)[C@H](CC)C2O[C@]3(C=CC(=O)[C@]4(CC[C@@](C)([C@H]5CC[C@](O)(CC)[C@H](C)O5)O4)O3)[C@H](C)C[C@@H]2C)O1` (stereo not given in full): the growth was 19.8% (inactive).

For the compound `CCN1CCN(CCC(=O)Nc2cccc(-n3cc(-c4ccncc4)c(-c4ccc(Cl)c(OC)c4)n3)c2)CC1`, the growth is -52.3% (active).

Take `Nc1ccn(Cc2nnc(CCC(=O)c3nc4ccccc4[nH]3)o2)c(=O)n1`: the growth is 104% (inactive).

On to `Cc1ccc2nc(Cl)c(-c3nc4ccccc4o3)cc2c1`, for which the growth was 104% (inactive).

`C/C=C/CSC(C)(C)C(=O)NC`: the growth was 112% (inactive).

For `COc1cc2c(Nc3ccc(S(N)(=O)=O)cc3)ncnc2c(OC)c1OC`, the growth was 98.7% (inactive).

For the compound `CC(=O)OC1C=CC(OC(C)=O)O1` (stereo not given), the growth was 110% (inactive).

With `CC(=O)C1N=NCC1c1ccccc1` (stereo not given), the growth is 112% (inactive).

In the case of `O=C(CN(C1CCCCC1)C1CCCCC1)Nc1ccc(S(=O)(=O)c2ccc(NC(=O)CN(C3CCCCC3)C3CCCCC3)cc2)cc1`, the growth was 12.2% (inactive).

As for `Cc1c[nH]c(=O)n(Cc2nnc(CCC(=O)c3nc4ccccc4[nH]3)o2)c1=O`, the growth is 40.9% (inactive).

As for `O=C(CCn1cnc2c(cc(-c3ccccc3)n2-c2ccccc2)c1=O)Nc1ccc(F)cc1`, the growth is 80.5% (inactive).

On to `CN(C)CCOc1cccc(NC2=C(Cl)C(=O)C(Nc3cccc(OCCN(C)C)c3)=C(Cl)C2=O)c1`, for which the growth is -63.9% (active).

With `CN1CCN(CCC(=O)Nc2cccc(-n3cc(-c4ccncc4)c(-c4ccc(Cl)c(O)c4)n3)c2)CC1`, the growth is 57.7% (inactive).

Turning to `CC(=O)Nc1ccc(CC[C@H]2CCC/C=C/[C@@H]3C[C@H](O)C[C@H]3[C@H](O)/C=C/C(=O)O2)cc1`, the growth is 6.75% (active).

Regarding `CN(C)CCN(Cc1ccccc1)c1ccc2ccccc2n1`, the growth is 101% (inactive).

Take `C/C(=N\O)c1ccc(NC(=O)CSc2nnc(-c3ccccc3)n2-c2ccccc2)cc1`: the growth was 97.7% (inactive).

On to `CCC(CC)n1c(C)cc(=O)n1C(CC)CC`, for which the growth was 107% (inactive).

For the compound `CC[C@@H](C(=O)[C@H](C)[C@H](O)[C@@H](C)[C@H]1O[C@H]([C@@H](CC)C(=O)O)CC[C@H]1C)C1O[C@]2(C=C[C@@H](O)[C@]3(CC[C@@](C)([C@H]4CC[C@](O)(CC)[C@H](C)O4)O3)O2)[C@H](C)C[C@@H]1C` (stereo not given in full), the growth was -93% (active).

Turning to `O=C(O)c1cc([N+](=O)[O-])ccc1Oc1ccccc1`, the growth was 107% (inactive).

Consider `O=[N+]([O-])c1cccc(/C=N/NC(=S)NC23CC4CC(CC(C4)C2)C3)c1`, for which the growth was 85.4% (inactive).

With `COc1cc(C(=O)n2nc(-c3cc(OC)c(OC)c(OC)c3)nc2N)cc(OC)c1OC`, the growth was 97% (inactive).

As to `COc1ccc(-c2n[nH]nc2-c2cc(OC)c(OC)c(OC)c2)cc1`, the growth was 64.4% (inactive).

Regarding `C=CCN(CC=C)C(=O)[C@H](CC)[C@@H]1CC[C@@H](C)[C@@H]([C@H](C)[C@@H](O)[C@@H](C)C(=O)[C@H](CC)C2O[C@]3(C=C[C@@H](O)[C@]4(CC[C@@](C)([C@H]5CC[C@](O)(CC)[C@H](C)O5)O4)O3)[C@H](C)C[C@@H]2C)O1` (stereo not given in full), the growth was 33.9% (inactive).

For `O=C(Nc1cccc2c1CCCC2)c1cc2ccccc2cc1O`, the growth is 34.2% (inactive).

With `O=C1/C=C/[C@@H](O)[C@@H]2C[C@@H](O)C[C@H]2/C=C/CCC[C@H](CCc2ccc(NC(=S)Nc3ccc4c(c3)C(=O)OC43c4ccc(O)cc4Oc4cc(O)ccc43)cc2)O1`, the growth was 9.95% (active).

With `COc1cc(/C=C/c2cc(/C=C/c3ccc(O)c(OC)c3)nc(N)n2)ccc1O`, the growth is 9.55% (active).

In the case of `CC(=O)Oc1cc(OC(C)=O)c2ccccc2c1OC(C)=O`, the growth is 99.5% (inactive).

Regarding `CCOc1ccccc1/C=N\N=C\c1ccccc1O`, the growth is 112% (inactive).
